Cav3 T inh – Cav3.2 calcium influx blockers – cell-based, Fluo-4 calcium fluorescence, FDSS, MLSMR library, primary screen; Voltage-dependent T-type calcium channel subunit alpha-1H (Homo sapiens), O95180; Cav3.2-expressing cells; stronger effect = lower value; B-score at 10 µM; 4% of 100,000 active; AID 449739, 2010;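 active = single-dose well whose peak fluorescence ratio is a statistical outlier from its plate by either plate-standardised score or position-corrected B-score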
hDAT+cocaine – changed hDAT dopamine uptake under cocaine IC80, either direction, primary screen, cocaine antagonist project, cell-based, LLC-PK1 hDAT, [14C]-dopamine uptake, MLSMR; B-score at 10 µM; LLC-PK1 hDAT cells, [14C]-dopamine uptake with cocaine IC80; actives deviate in either direction; Sodium-dependent dopamine transporter (Homo sapiens), Q01959; 1.3% of 110,000 active;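 active = Z score or B-score, a plate-position-corrected score, falls beyond the plate's 99.7% confidence bounds, in either direction; inactive = both scores lie inside the 99.7% bounds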
D1 mod – D1 CRE-luciferase signal change, two-sided – cell-based, HEK293 D1, dopamine EC30, D1 allosteric modulator project, primary screen. dopamine EC30 potentiation; actives deviate in either direction. B-score at 10 µM. AID 641, 2007. D(1A) dopamine receptor (Homo sapiens), P21728. 5.9% of 58,000 active;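 active = luminescence count or its row- and column-corrected plate score outside the 99.7% band of the plate's sample wells, on either side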
Target sequence (P21728 whole entry, looked up): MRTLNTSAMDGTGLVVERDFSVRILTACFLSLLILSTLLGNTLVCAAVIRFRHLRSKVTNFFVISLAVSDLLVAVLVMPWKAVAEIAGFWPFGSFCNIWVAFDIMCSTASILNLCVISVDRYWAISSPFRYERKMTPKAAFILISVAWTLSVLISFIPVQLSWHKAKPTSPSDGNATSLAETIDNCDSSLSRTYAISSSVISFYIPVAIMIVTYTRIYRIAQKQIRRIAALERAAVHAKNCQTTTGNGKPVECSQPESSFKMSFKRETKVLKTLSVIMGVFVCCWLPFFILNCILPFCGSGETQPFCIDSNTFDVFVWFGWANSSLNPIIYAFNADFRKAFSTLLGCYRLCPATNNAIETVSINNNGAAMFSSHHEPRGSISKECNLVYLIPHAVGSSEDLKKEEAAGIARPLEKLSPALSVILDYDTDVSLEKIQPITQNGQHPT
PostGolgi ctrl – growth inhibition of yeast control strain, primary screen, counter-screen for post-Golgi transport modulator project | AID 738, 2007 | 5% of 98,000 active | inhibition, % at 10 µM | efflux-deficient yeast background strain, growth absorbance A615, 16 h
PostGolgi yeast – phenotypic screen on post-Golgi transport, primary screen. 0.9% of 98,000 active. inhibition, % at 10 µM. post-Golgi transport phenotypic cell assay. AID 739, 2007;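 note: yeast cells grown in 1536-well plates; yeast grown about 18 h at 30C before absorbance read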
PLAP act – PLAP enzyme activators, biochemical, luminescence, HTS. purified PLAP enzyme, luminescent substrate read-out; stronger effect = higher value. 1.2% of 96,000 active. AID 696, 2007. activation fold at 20 µM. Alkaline phosphatase, placental type (Homo sapiens), P05187; in the data active = activation fold above about 2
Each line names hits and unclear results; the compound was inactive in the other large screens; ! = not confirmed by another sample. A selection: hits, their analogues and other compounds. The true share with any hit is near 12%. Cut-off read from the data, not from the text of the source, unless noted: active = inhibition above about 30%; inactive = the rest.

CSc1nc(NC(C)=O)nc(C)c1Br	none (no result: D1 mod, PostGolgi ctrl, PostGolgi yeast, PLAP act)
O=P1(c2ccccc2)C=Cn2c1cc1c2CCCC1 (stereo not drawn)	none (no result: PLAP act)
Cc1cc(Nc2cc(F)ccc2C)n2ncnc2n1	none (no result: D1 mod)
CCSc1nc2ccccc2n1CCOc1ccccc1	Cav3 T inh -3.8 (no result: D1 mod, PostGolgi ctrl, PostGolgi yeast, PLAP act)
COc1cccc(NC(=S)NNC(=O)C(C)n2nc(C)c([N+](=O)[O-])c2C)c1 (stereo not drawn)	PLAP act 2.1 (no result: D1 mod)
CC1(C)CC(=O)C=C(OC(=O)c2ccc(Cl)cc2)C1	none (no result: D1 mod)
Cc1nnc(-c2cnn(C)c2N)n1Cc1ccccc1	Cav3 T inh -5.1 (no result: D1 mod)
COc1cccc(-c2cn3nc4c(nc3n2)CCCC4)c1	D1 mod -4.8
C=C(C)C1Cc2c(C)nn(-c3nc(C)cc(C)n3)c2C1 (stereo not drawn)	none
O=C(OCc1nnc(-c2ccccc2)o1)c1cc(S(=O)(=O)N2CCOCC2)c(Cl)cc1Cl	none
Cc1cc(C)nc(NC(=O)CCC2CCCC2)c1	none (no result: D1 mod, PostGolgi ctrl, PostGolgi yeast, PLAP act)
COC(=O)NCc1cccc(CNC(=O)OC)c1	none
CCOc1ccc(NC(=O)CSCc2cnn(-c3ccccc3)c2-n2cccc2)cc1	Cav3 T inh -10 (no result: D1 mod, PLAP act)
CCOC(=O)c1c(NC(=O)CSc2nncs2)sc(C)c1C	none (no result: D1 mod)
O=C(CNS(=O)(=O)c1ccc(Br)s1)Nc1ccc2c(c1)OCCO2	none
Cc1cc(NCc2ccco2)nc2cc(O)ccc12	none (no result: PLAP act)
Nc1nc(-c2ccccc2)cs1	none (no result: D1 mod)
CC1CCN(S(=O)(=O)c2ccc(NC(=O)c3cccs3)cc2)CC1	none
CN(C1CCCCC1)S(=O)(=O)c1ccc(NC(=S)NC(=O)c2cccs2)cc1	Cav3 T inh -5.75 (no result: D1 mod)
CCN(CC)S(=O)(=O)c1cccc(C(=O)Nc2cc(C)cc(C)c2)c1	Cav3 T inh -3.4 (no result: D1 mod)
CC1CN(S(=O)(=O)c2ccccc2)CC(C)O1 (stereo not drawn)	none
CC(C)n1c(SCc2ccc(Cl)cc2)nc2c1c(=O)[nH]c(=O)n2C	hDAT+cocaine -3.1
CCN=C1Cn2c(nc3scc(-c4ccccc4)c3c2=O)CN1CC	none
COc1ccccc1N1CCN(CC(=O)c2c(C)[nH]c3cc(C)ccc23)CC1	Cav3 T inh -4.2
O=C1c2cccc3c([N+](=O)[O-])ccc(c23)C(=O)N1c1ccc(Cl)cn1	PostGolgi yeast 68 (no result: Cav3 T inh, hDAT+cocaine, D1 mod)
CC(C)(C)OC(=O)NCCCCCc1nnc(SCC(=O)Nc2cccc(Cl)c2)o1	Cav3 T inh -7.3
CCCCCn1c(N2CCC(C(N)=O)CC2)nc2c1c(=O)[nH]c(=O)n2C	none
CCOc1cc(S(=O)(=O)Nc2ccc(Cl)cn2)ccc1Cl	none (no result: D1 mod, PostGolgi ctrl, PostGolgi yeast, PLAP act)
CC1CC(C)CN(C(=O)CSc2nnc(-c3ccc(Cl)s3)o2)C1 (stereo not drawn)	Cav3 T inh -3.4
O=c1oc2c3c4c(cc2cc1-c1nc2ccccc2[nH]1)CCCN4CCC3	D1 mod -2.7 (no result: Cav3 T inh, hDAT+cocaine, PostGolgi ctrl, PostGolgi yeast, PLAP act)
Cc1ccc(OCc2nnc(SCC(=O)CC(=O)Nc3ccccc3)o2)cc1	PostGolgi ctrl 33
CC(C)(C)n1nnnc1C(c1ccc(Cl)cc1)N(Cc1cccnc1)Cc1ccco1 (stereo not drawn)	Cav3 T inh -9.5 (no result: D1 mod, PostGolgi ctrl, PostGolgi yeast, PLAP act)
CN(C)c1nc2ccc(OCCN3CCCCC3)cc2s1	D1 mod -3.4
COc1ccc(/C=C2\C(=O)N(Cc3ccc(F)cc3)CC(=O)N2Cc2ccccc2)cc1	none (no result: D1 mod)
Cc1ccc(-c2csc3ncnc(SCC(=O)NCc4ccc5c(c4)OCO5)c23)cc1	PostGolgi ctrl 43 (no result: D1 mod)
Cc1cccc(NC(c2ccc(O)cc2)c2ccc3ccc(C)nc3c2O)n1 (stereo not drawn)	PLAP act 2.8 (no result: D1 mod)
Cc1noc(NS(=O)(=O)c2ccc(NC(=O)Nc3ccc(Cl)c(Cl)c3)cc2)c1C	none
COc1cccc(-c2nc(CS(=O)(=O)CC(=O)NCc3ccccc3)c(C)o2)c1	none (no result: Cav3 T inh, hDAT+cocaine, D1 mod)
CCC(C)(C)n1nnnc1C(c1cccnc1)N1CCN(c2cccc(C(F)(F)F)c2)CC1 (stereo not drawn)	Cav3 T inh -5.1, PostGolgi ctrl 96, PostGolgi yeast 86 (no result: D1 mod)
CCOc1cc(S(=O)(=O)N2CCC(C(N)=O)CC2)ccc1F	none (no result: D1 mod)
CCOC(=O)c1csc(Nc2nc3ccc(F)cc3s2)n1	none (no result: Cav3 T inh, hDAT+cocaine, D1 mod)
CNS(=O)(=O)c1cccc(C(=O)OCC(=O)N2CCc3ccccc3C2)c1	none (no result: D1 mod)
O=c1cc2c(nn1Cc1c(Cl)cccc1Cl)-c1ccccc1CC2	PostGolgi ctrl 31.8 (no result: D1 mod)
Cc1noc(NS(=O)(=O)c2ccc(NC(=O)CSc3nc4ccccc4[nH]3)cc2)c1C	PostGolgi ctrl 37.0
Cc1ccccc1C1CC(c2ccccc2OC(F)F)Nc2ncnn21 (stereo not drawn)	Cav3 T inh -4.1
O=C(Nc1ccccc1)Nc1ccc(C(=O)N2CCOCC2)cc1	none (no result: D1 mod)
CCN(CC)c1nc2cc(OC)ccc2cc1C#N	PostGolgi yeast 39 (no result: Cav3 T inh, hDAT+cocaine)
Cc1noc(NS(=O)(=O)c2ccc(NC(=O)CSc3n[nH]c(-c4ccccc4)n3)cc2)c1C	none
Cc1ccc(C2CC(C(F)(F)F)n3nc(C(=O)NCc4ccco4)cc3N2)cc1 (stereo not drawn)	PostGolgi ctrl 32 (no result: Cav3 T inh)
Cn1cccc1CNC(=O)Nc1ccc(Cl)cc1	PostGolgi ctrl 38
CCN(C(=O)CN1CCN(c2ccccc2)CC1)c1c(N)n(Cc2ccccc2)c(=O)[nH]c1=O	none
Fc1ccc(N2CCN(C(c3cccs3)c3nnnn3C3CCCC3)CC2)cc1 (stereo not drawn)	PostGolgi ctrl 36
Cc1nnc(NC(=O)c2cccc(NC(=O)C(C)C)c2)s1	hDAT+cocaine -7 (no result: D1 mod)
COc1ccc(CN(C(=O)c2ccco2)c2ccc(Br)cc2)cc1OC	Cav3 T inh -4.55
Cc1cccc(-n2cnc(C(=O)N/N=C/c3ccccc3)c2)n1	none (no result: D1 mod)
COC(=O)c1cc(CN2CCN(c3ccccc3C)CC2)ccc1O	PostGolgi ctrl 33 (no result: D1 mod)
Cc1ccc(S(=O)(=O)N[C@H](C(=O)N2CCC(C(=O)N3CCC[C@H]3C(=O)O)CC2)C(C)C)cc1	none
c1ccc(C2=Nc3ccccc3NC(c3ccccc3)C2)cc1 (stereo not drawn)	PostGolgi ctrl 36 (no result: D1 mod)

Assay outcomes from PubChem BioAssay.
